Drawing on PubChem BioAssay (NCATS), this text covers activity, negative = cell killing and Potency for 18 compounds.

“And” between values parts separate entries of the source, which are not always exact repeats. Identical values can stand only once. Records with an inconclusive call do not appear. Unmarked numbers belong to inactive results. The source made the active and inactive calls. Calls follow the shape of the dose curve; as a rule, active = well fitted inhibition curve with a large enough effect; inconclusive = small, poorly fitted or top-dose-only effect; inactive = flat fitted curve, though single readings scatter.

A short description of test [1]: Drug repurposing screens with cells derived from glioblastoma tumor samples (AID 1345199). Also: nearly all actives have a fitted effect of over 40% in size. Conditions: GBM patient neurospheres viability, ATP luminescence, 48 h. Summed up: (§1)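 Four patient lines of CD133+ GBM neurospheres were screened at several concentrations; hits were retested in those lines plus three slower-growing GBM lines, using 48-hour treatment and ATP-based viability.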

A further test concerns astro (control astrocytes). The description is as above. Conditions: viability, ATP luminescence, 48 h; series mostly up to 45.9 µM. Summed up: as §1
[2] abbreviates: at 45.9 µM (top of the series), tumour line B.
Setting [3] is: at 46 µM (top of the series), tumour line A.
The mark [4] stands for this setting: at 46.1 µM (top of the series), tumour line C.
The mark [5] stands for this setting: at 20 µM (top of the series), tumour line C.
Setting [6] is: at 21.2 µM (top of the series), tumour line B.
Where [7] appears, read: at 21.2 µM (top of the series), tumour line D.
[8] abbreviates: at 45.9 µM (top of the series), tumour line D.
% is scaled to controls: 0 for no effect and ±100 for the full control effect; potency is read from the fitted curve at half-maximal effect.

Regarding `CC1(C)O[C@@H]2C[C@H]3[C@@H]4CCC5=CC(=O)C=C[C@]5(C)[C@H]4[C@@H](O)C[C@]3(C)[C@]2(C(=O)CO)O1`, the activity, negative = cell killing in test [1] (setting [2]) is -5.55%; in test [1] (setting [3]), -10.6%; in test [1] (setting [4]), -10.7%. Besides, the Potency result with astro is “inactive”.

Consider `CNC(C)[C@@H]1CC[C@@H](N)[C@@H](O[C@H]2[C@H](O)[C@@H](O[C@H]3OC[C@](C)(O)[C@H](NC)[C@H]3O)[C@H](N)C[C@@H]2N)O1` (stereo partly specified), for which the activity, negative = cell killing in test [1] (setting [5]) is -7.4%; in test [1] (setting [6]), -11.6%; in test [1] (setting [7]) it was 12.7%; in test [1] (at 21.3 µM (top of the series), tumour line A) it was -18.8%. The Potency result in the test with astro was “inactive”.

With `C/C1=C2N=C(/C=C3N=C(/C(C)=C4\[N-][C@@](C)([C@@H]5N=C1[C@](C)(CCC(=O)NCC(C)OP(=O)(O)O[C@H]1[C@@H](O)[C@@H](n6cnc7cc(C)c(C)cc76)O[C@@H]1CO)[C@H]5CC(N)=O)[C@@](C)(CC(N)=O)[C@@H]4CCC(N)=O)[C@@](C)(CC(N)=O)[C@@H]\3CCC(N)=O)C(C)(C)[C@@H]/2CCC(N)=O.CC(=O)O.[Co]` (stereo partly specified), the activity, negative = cell killing was -15.2% in test [1] (setting [2]), -26.7% in test [1] (setting [8]) and -29% in test [1] (setting [3]). In addition, the Potency result in the test with astro was “inactive”.

In the case of `CCCCC(=O)O[C@]1(C(=O)CO)[C@H](C)C[C@H]2[C@@H]3CCC4=CC(=O)C=C[C@]4(C)[C@@]3(F)[C@@H](O)C[C@@]21C`, the activity, negative = cell killing in test [1] (setting [2]) is -7.12%; in test [1] (setting [8]) it was -22.7%; in test [1] (setting [4]), -23.5%. In the test on astro, the Potency result is “inactive”.

Regarding `Cc1ccccc1`, the activity, negative = cell killing in test [1] (setting [2]) is 6.08%; in test [1] (setting [8]), -15.8%; in test [1] (setting [4]) it was 2.61%. Also, the Potency result in the test on astro is “inactive”.

Take `CC(C)=O`: the activity, negative = cell killing is -1.76% in test [1] (setting [2]), -10.6% in test [1] (setting [8]) and -8.82% in test [1] (setting [4]). Besides, the Potency entry with astro is “inactive”.

With `CC1(C)S[C@@H]2[C@H](NC(=O)C(N)c3ccccc3)C(=O)N2[C@H]1C(=O)OC1OC(=O)c2ccccc21` (stereo partly specified), the figures for the activity, negative = cell killing in test [1] (setting [5]), in test [1] (setting [6]) and in test [1] (setting [7]) were -5.29%, -22.1% and -10.3%, respectively. In addition, in the test with astro, the Potency entry was “inactive”.

Turning to `CCCCC(CC)COC(=O)CC(C(=O)OCC(CC)CCCC)S(=O)(=O)O` (stereo unspecified), the activity, negative = cell killing in test [1] (setting [2]) was 1.3%; in test [1] (setting [3]), -17.3% and -22.7%; in test [1] (setting [4]) it was -38.9%. The Potency result with astro was “inactive”.

As to `Nc1ncnc2c1ncn2[C@@H]1O[C@H](COP(=O)(O)OP(=O)(O)OP(=O)(O)O)[C@@H](O)[C@H]1O`, the activity, negative = cell killing in test [1] (setting [2]) is 15.4%; in test [1] (setting [8]), -9.21%; in test [1] (setting [3]) it was -1.48%; in test [1] (setting [4]), 38.9%. The Potency result in the test with astro was “inactive”.

In the case of `Cc1c(C)c2c(c(C)c1O)CC[C@@](C)(CCC[C@H](C)CCC[C@H](C)CCCC(C)C)O2`, the activity, negative = cell killing in test [1] (setting [2]) is -3.57% and 0.952%; in test [1] (setting [8]), -15.8% and 5.62%; in test [1] (setting [3]), -28.9%; in test [1] (setting [4]), -17.8% and 12.9%. In the test on astro, the Potency entry is “inactive”.

For the compound `O=C1CSC2(CCN(CCCN3c4ccccc4Sc4ccc(Cl)cc43)CC2)N1`, the activity, negative = cell killing in test [1] (setting [4]) is -24.2%. For the same compound, the Potency in test [1] (tumour line A) was 3.16 µM (active); in test [1] (tumour line D), 20 µM (active); in the test on astro, 25.1 µM (active).

As to `CC(=O)OCC(=O)[C@@]12OC3(CCCC3)O[C@@H]1C[C@H]1[C@@H]3CCC4=CC(=O)C=C[C@]4(C)[C@@]3(F)[C@@H](O)C[C@@]12C`, the activity, negative = cell killing in test [1] (setting [2]) was -7.71%; in test [1] (setting [8]) it was -10.7%; in test [1] (setting [4]), 3.06%. Moreover, in the test with astro, the Potency entry was “inactive”.

As to `CC(NNC(=O)c1ccccc1)c1ccccc1` (stereo unspecified), the values for the activity, negative = cell killing in test [1] (setting [2]), in test [1] (setting [8]) and in test [1] (setting [4]) were -15.6%, -19.2% and -40.2%, respectively. Moreover, in the test with astro, the Potency entry was “inactive”.

On to `C[C@]12CCC(=O)C=C1CC[C@@H]1[C@@H]2[C@@H](O)C[C@@]2(C)[C@H]1CC[C@]2(O)C(=O)COP(=O)(O)O`, for which the activity, negative = cell killing was -5.72% in test [1] (setting [2]), -20.1% in test [1] (setting [8]), -14% in test [1] (setting [3]) and -20.1% in test [1] (setting [4]). Also, in the test with astro, the Potency entry was “inactive”.

As to `O=C(O)C1CCCN1` (stereo unspecified), the activity, negative = cell killing in test [1] (setting [2]) is -8.24%; in test [1] (setting [8]), -1.47%; in test [1] (setting [4]), -1.4%. Also, in the test with astro, the Potency result was “inactive”.

For `COC(=O)[C@H]1[C@H]2C[C@@H]3c4[nH]c5ccccc5c4CCN3C[C@H]2C[C@@H](OC(=O)c2cc(OC)c(OC)c(OC)c2)[C@@H]1OC`, the activity, negative = cell killing in test [1] (setting [2]) and in test [1] (setting [4]) was -12.2% each time. Also, the Potency in test [1] (tumour line A) was 12.6 µM (active). Besides, the Potency entry in the test with astro was “inactive”.

As to `C[C@H]1C[C@H]2[C@@H]3CCC4=CC(=O)C=C[C@]4(C)[C@@]3(F)[C@@H](O)C[C@]2(C)[C@@]1(O)C(=O)CO`, the activity, negative = cell killing was -16% in test [1] (setting [2]), -25% in test [1] (setting [8]) and -24.5% in test [1] (setting [3]). Further, the Potency result in the test with astro is “inactive”.

Regarding `O=C(COc1ccc(Cl)cc1)OCCNC12CC3CC(CC(C3)C1)C2`, the activity, negative = cell killing in test [1] (setting [2]) was -5.61%; in test [1] (setting [8]), -18.7%; in test [1] (setting [4]) it was -2.27%. For the same compound, in the test with astro, the Potency entry is “inactive”.
